SW480 rerep: induces DNA re-replication in SW480 colon adenocarcinoma cells | SW480 DNA re-replication, Hoechst DNA content imaging, 48 h | Potency, µM (top dose mostly 46.1 µM), inactives show top-dose re-replication activation, usual class: activators | actives 1.8% (n = 340,000) | AID 624297; also: % of control where 0% means no effect; nearly all actives have a fitted effect of over 55% in size
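Readout is total intensity of Hoechst-stained nuclei, excited at 405 nm and collected at 500-530 nm. Compound treatment lasted 48 hr at 37 C in 5% CO2 before staining.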
HT1080-NT tox: kills 2HG-producing HT-1080-NT fibrosarcoma cells; actives 1.6% (n = 360,000); HT-1080-NT fibrosarcoma viability, CellTiter-Glo ATP luminescence, 48 h; Potency, µM (top dose mostly 46.1 µM), without a hit: at the highest dose activity, negative = less viability, most hits filed as cytotoxic; AID 686970;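 also: NT is the 2HG producing partner of a matched IDH1 knockdown line; 0% = DMSO-treated cells and -100% = media-only wells without cells; nearly all actives have a fitted effect of over 55% in size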
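Toxicity toward the 2HG-producing NT line was scored as %Activity, normalised to DMSO and no-cell wells, from CellTiter-Glo luminescence after 48 hours' treatment.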
KB-3-1 cytotox: kills parental KB-3-1 adenocarcinoma cells | actives 1.4% (n = 400,000) | AID 1347075 | Potency, µM (highest dose often 46.1 µM), usual class: cytotoxic | KB-3-1 viability, CellTiter-Glo ATP luminescence, 72 h; also: % is scaled to controls: 0 for no effect and ±100 for the full control effect; nearly all actives have a fitted effect of over 60% in size
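Cytotoxicity in the drug-sensitive parental line KB-3-1 was scored as loss of CellTiter-Glo luminescence following 72 h incubation with compound. Values come from curve fitting of normalized concentration-response data.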
KB-V1 MDR tox: KB-V1 MDR subline cytotoxicity; KB-V1 MDR cells viability, CellTiter-Glo, 72 h; Potency, µM (top dose mostly 46.1 µM), most hits filed as cytotoxic; actives 3.4% (n = 400,000); also: % is scaled to controls: 0 for no effect and ±100 for the full control effect; nearly all actives have a fitted effect of over 60% in size
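Cells of the MDR subline KB-V1 are plated, dosed with compound at multiple concentrations, and incubated 72 h at 37 degrees C; CellTiter-Glo is then added and luminescence read after 10 min.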
HT1080 IDH1KD tx: HT-1080 IDH1 knockdown cell toxicity (counter line) | AID 686971 | actives 2% (n = 360,000) | HT-1080 IDH1 knockdown viability, ATP luminescence, 48 h | Potency, µM (top dose mostly 46.1 µM), for the others: at the highest dose activity, negative = toxicity, hits mostly cytotoxic;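 also: 0% = DMSO wells and -100% = cell-free medium wells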
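Luminescent ATP read-out (CellTiter-Glo, 10 min at room temperature) after 48 h compound exposure at 37 °C gave viability of IDH1-knockdown HT-1080 cells. Activity was normalised to DMSO and cell-free wells, then fitted as concentration-response curves.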
MCF10A rereplic: DNA re-replication induction in MCF 10a cells | MCF 10A DNA re-replication, Hoechst nuclear intensity, 48 h | Potency, µM (highest dose often 46.1 µM), for the others: at the top dose activity, positive = re-replication, usual class: activators | actives 2.9% (n = 350,000) | AID 624296; also: % of control where 0% means no effect; nearly all actives have a fitted effect of over 50% in size
Numbers without * were called inactive; i = inactive; ? = inconclusive; / = no result given; ! = not confirmed by another sample; [ ] = another dose, or the depositor's remark. The list is not random: actives were taken first. Their share in the collection is about 8%. Calls follow the shape of the dose curve; as a rule, active = well fitted curve in the direction sought with a large enough effect; inconclusive = small, poorly fitted or top-dose-only effect, or another doubt; inactive = no such curve, though single readings can be large; an effect the other way counts as inactive or inconclusive. Potency is read from the fitted curve at half-maximal effect.

SMILES	SW480 rerep	HT1080-NT tox	KB-3-1 cytotox	KB-V1 MDR tox	HT1080 IDH1KD tx	MCF10A rereplic
CC(=O)NC1=C(C#N)CCC1	/	/	?	i	/	/
Cc1cccc(C)c1OCCn1c(C2CC(=O)N(Cc3ccc(F)cc3)C2)nc2ccccc21 (configuration not stated)	/	/	i	i	/	/
CCCCN(CCCC)CCNC(=O)c1cn(C)c2ccc(S(=O)(=O)N3CCOCC3)cc2c1=O	/	/	i	i	/	/
CCc1nc(C)cc2c1sc1ccccc12	?	1.7%	i	i	-1.7%	?
Cc1ccc(-c2nnc(SCC(=O)Nc3ccccc3N3CCOCC3)o2)cc1	-2.2%	8.5%	i	13µM*	28.2%	7.0%
Cc1cc(C(=O)COc2cccnc2[N+](=O)[O-])c(C)n1-c1ccccc1F	-15.1%	-1.9%	i	i	-20.1%	4.3%
CCOc1ncccc1C(=O)OCc1ccc(C(=O)OC)cc1	7.31µM*	?	?	i	?	2.6%
CCN1/C(=C/c2ccc3ccccc3[n+]2CCCS(=O)(=O)[O-])C=Cc2cc(C)ccc21	-4.4%	-13.7%	i	i	-17.5%	-0.4%
COC(=O)C1=C(C)Nc2c(c(=O)n(C)c(=O)n2C)C1c1ccncc1 (configuration not stated)	-9.5%	-2.7%	i	i	-8.0%	0.1%
CCNC(=O)C1(C)CCCN(Cc2csc(-c3ccc(Cl)cc3)n2)C1 (configuration not stated)	/	0.461µM*	?	i	?	/
COc1ccc(NC(=O)CSc2nc(C)c3c(c2C#N)CCCC3)cc1	11.8%	3.3%	i	4.61µM*	10.2%	11.9%
Cc1cccc(/C=N/NC(=O)c2ccc(F)cc2)n1	?	-15.4%	i	i	-9.3%	-0.9%
COc1ccc(/C=C/C(=O)Nc2ccccc2C)cc1S(=O)(=O)N1CCOCC1	1.9%	13µM*	?	i	-1.3%	4.1%
CCOc1ccccc1NC(=O)C1CCCN(S(=O)(=O)c2cccs2)C1 (configuration not stated)	/	/	i	i	/	/
CC(C)(C)OC(=O)NCCCCCNC(=O)c1[nH]cnc1C(=O)N[C@@H](Cc1ccccc1)C(=O)OCc1ccccc1	?	?	?	i	-0.2%	13µM*
CN(CC(=O)Nc1cccc(F)c1)C(=O)c1ccc2c(c1)CC(c1ccccc1)OC2=O (configuration not stated)	18.4µM*	?	18.4µM*	?	16.4µM*	18.4µM*
CCOC(=O)c1ccc(N2C(=O)C(CC(=O)NC)N(CCc3ccc(OC)c(OC)c3)C2=S)cc1 (configuration not stated)	6.7%[1.84 µM]	-17.9%	i	i	-23.3%	20.6µM*
Oc1ccc2ccccc2c1CNc1ccc2ccccc2c1	?	?	?	?	20.6µM*	20.6µM*
Cc1ccc(CC(=O)Nc2ccccc2-c2ccccc2)cc1C	3.1%	11.9%	i	20.6µM*	15.0%	9.2µM*
CCNc1nc2c(c(=O)n(C)c(=O)n2C)n1CC(O)COc1ccccc1 (configuration not stated)	/	/	?	5.17µM*	/	/
COc1cc([C@@H]2c3cc4c(cc3[C@H](O)[C@H]3COC(=O)[C@@H]23)OCO4)cc(OC)c1OC	/	/	1.84µM*	?	/	/
CC(Oc1ccc(Cl)cc1Cl)C(=O)NCCCn1ccnc1 (configuration not stated)	-6.4%	7.4%	i	i	11.5%	16.4µM*
Cc1cc(C(=O)COc2ccccc2C(N)=O)c(C)n1C	-6.9%	5.4%	i	?	3.8%	1.8%
CCn1cc(C(=O)O)c(=O)c2cc(F)c(N/N=C/c3ccccc3)cc21	-14.6%	-4.2%	?	7.31µM*	-17.8%	?
Cc1ccc(C(c2sc3nc(-c4ccco4)nn3c2O)N2CCOCC2)cc1 (configuration not stated)	/	/	i	i	/	/
SMILES	SW480 rerep	HT1080-NT tox	KB-3-1 cytotox	KB-V1 MDR tox	HT1080 IDH1KD tx	MCF10A rereplic
O=C(CSc1nnc(Cn2c(=O)sc3ccccc32)n1CCc1ccccc1)N1CCOCC1	1.3%	21.6%	i	18.4µM*	-0.6%	15.2%
O=C(CSc1nnc(-c2ccccc2)o1)Nc1ccccc1F	0.3%	-29.5%	i	?	?	-0.5%
COc1ccccc1NC(=O)CN(C)S(=O)(=O)c1cccc2cccnc12	-4.9%	3.3%	i	i	0.0%	0.0%
O=S(=O)(NC1CC1)c1ccc(S(=O)(=O)N2CCN3CCCC3C2)cc1 (configuration not stated)	0.1%	-1.4%	i	i	8.9%	-8.4%
CCc1ccc(/C=C2\SC(=S)N(CCCC(=O)N3CCN(C)CC3)C2=O)cc1	/	-18.6%	i	i	?	/
COc1ccc(/C=C2\SC(=S)N(CCCC(=O)N3CCN(C)CC3)C2=O)cc1	-0.9%	25.9µM*	i	i	16.4µM*	?
CCc1sc(NC(C)=O)nc1-c1ccccc1	-3.4%	17.9%	i	i	7.1%	-0.4%
CC(C)OC(=O)C(=O)NNc1ccccc1	3.3%	7.31µM*	?	i	9.2µM*	10.3µM*
CN(C)CCOC(=O)c1ccc2[nH]c3c(c2c1)CSCC3	7.31µM*	22.3%	i	i	16.3%	-12.7%
O=C1/C(=C/c2ccccc2O)SC(=S)N1Cc1cccnc1	?	7.1%	3.26µM*	?	2.9%	6.51µM*
COc1ccc(CC2(CO)CCN(Cc3ccc(OC(F)(F)F)cc3)CC2)cc1	?	?	?	i	-21.5%	16.7%
Oc1cccc(-c2csc(C(O)(c3ccccc3)C(F)(F)F)n2)c1 (configuration not stated)	/	?	i	i	-16.7%	/
C=CCOc1cccn2c(N(C=O)Cc3ccccc3)c(CC)nc12	/	7.7%	i	i	1.9%	/
CC(C)Cn1c(N)c(C(=O)COC(=O)c2cc(-c3ccccc3)nc3ccccc23)c(=O)n(C)c1=O	-0.7%	9.7%	?	?	17.4%	-0.4%
COc1ccccc1NS(=O)(=O)c1cc(NC(=O)Nc2ccc(Cl)cc2Cl)ccc1N1CCCCC1	-8.2%	6.2%	?	10.3µM*	-18.9%	3.2%
COc1cc2c(cc1OC)C(C)N(C(=O)c1ccc(Cl)c(S(=O)(=O)N3CCCCC3)c1)CC2 (configuration not stated)	18.3%	-23.3%	11.6µM*	i	-18.5%	4.9%
COc1ccccc1N1CCN(CC(=O)Nc2cc(C)nn2-c2nc(C)cc(C)n2)CC1	9.2µM*	?	4.61µM*	i	?	12.8%

From PubChem
